A selection: hits, their analogues and other compounds. The true share with any hit is near 0.61%.
Mtb hypoxia inh = Mtb hypoxia fluorescent reporter inhibition; M. tuberculosis hypoxia-regulated fluorescent reporter, fluorescence; fluorescence inhibition, % (no concentration beside the values); hit rate 0.1% among 300,000; in the data active = fluorescence inhibition mostly above about 23%, no sharp cut-off; inactive = mostly below about 17%
Sa ugtP lethal = growth inhibition of S. aureus ugtP deletion strain; growth inhibition, % (test concentration not listed); S. aureus RN4220 ugtP deletion, OD600 growth, 16 h; hit rate 0.54% among 330,000; in the data active = growth inhibition above about 68%;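 also: plate controls were untreated wells for no effect and antibiotic for full effect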
Sa RN4220 lethal = S. aureus RN4220 growth inhibition; OD600, 16 h; inhibition, % (test concentration not listed); hit rate 0.33% among 330,000; AID 1259311; in the data active = inhibition above about 85%;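 also: plate controls were untreated cells for no effect and reference antibiotic for full effect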
Mtb bLac sens = beta-lactam sensitization of Mtb H37Rv; M. tuberculosis H37Rv growth with meropenem, percent inhibition; inhibition, % at 25 µM; hit rate 0.27% among 330,000; call rule not given here;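 also: growth measured after seven days incubation then overnight dye step; 0% = bacteria only wells and 100% = bacteria with antibiotic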
Starred values were filed as active, the others as inactive; ? = inconclusive; nt = not tested or not shown.

SMILES	Mtb hypoxia inh	Sa ugtP lethal	Sa RN4220 lethal	Mtb bLac sens
O=C(COC(=O)c1ccc([N+](=O)[O-])o1)Nc1ccc(N2CCOCC2)cc1	nt	12	8	87
O=C1c2ccccc2C(=O)c2cc(S(=O)(=O)Nc3ccccc3)ccc21	7	89*	96*	14
O=C(NCc1cccc(Cl)c1)c1cccc(S(=O)(=O)N2CCCCC2)c1	29*	-3	3	-1
O=C(NNC1=C(C(=O)C(F)(F)F)CCC1)c1ccccc1O	-8	101*	100*	86
Cc1cccc(-c2nnc(NC(=O)c3ccc(Cl)cc3)o2)c1	2	95*	99*	?
Cc1ccc2ccc3cccc4ccc1c2c34	16	100*	-8	63
COC(=O)C(O)(NC(=O)c1ccncc1)C(F)(F)F (configuration not stated)	-7	76	84*	-9
Cc1c(C=NNC(=O)c2c[nH]c3ccccc23)cnn1C	4	10	0	nt
O=[N+]([O-])c1ccc(-c2csc(NN=Cc3cccnc3)n2)cc1	3	22	7	nt
Cc1ccc(S(=O)(=O)Oc2ccc(C)cc2C=N/N=C2\NC(=O)C(C)S2)cc1 (configuration not stated)	nt	5	19	nt
Cc1ccc(C(=O)CC(=O)c2ccccc2C)c(O)c1	0	87*	83	?
CC(=NNC(=O)CC1(C)OCCO1)c1cccs1	1	8	2	nt
COC(=O)c1cccc(C23CC4(C2)C(CN(Cc2ccc(-c5ccccc5)cc2)C4c2ccccc2)C3c2ccc(C(F)(F)F)cc2)c1 (configuration not stated)	19	3	6	nt
Cc1c(Cc2c(Cl)cccc2Cl)c(=O)ccn1C(C)c1ccccc1 (configuration not stated)	9	99*	98*	nt
Cc1[nH]nc2c1C1(C(=O)N(Cc3ccc(Cl)cc3)c3ccccc31)C(C#N)=C(N)O2 (configuration not stated)	6	-22	15	45
COc1cc(Cl)c(C)cc1NC(=O)COC(=O)C=Cc1c(C)nn(C2CCS(=O)(=O)C2)c1Cl (configuration not stated)	17	0	7	nt
O=C(Nc1ccc(OCC(F)(F)C(F)F)c(C(F)(F)F)c1)c1ccccc1	nt	-5	-12	-2
COC(=O)C1=C(c2cc3ccccc3o2)CC2CCC1N2C(=O)N1CCC(C)CC1 (configuration not stated)	9	3	1	nt
O=Cc1c(N2CCN(c3ccccc3)CC2)nc2ccccn2c1=O	22	-3	6	-2
Oc1cccc(-c2nc3ccc4ccccc4c3c3c2CCC3)c1	7	100*	61	100
COc1cccc(C(=O)Nc2ccccc2N2CCCC2)c1	14	-7	5	-4
COc1ccc(CC2c3cc(O)c(OC)cc3CC[N+]2(C)[O-])cc1O (configuration not stated)	2	6	7	nt
O=C(O)C(Cc1ccccc1)N1C(=O)c2ccccc2C1=O (configuration not stated)	11	-7	4	7
O=C(Nc1ccc(Cl)cc1)Nc1ccc(Cl)c(Cl)c1	nt	nt	nt	93
CCCc1ccc(Oc2cc(N3CCOCC3)nc(-c3ccccc3)n2)cc1	5	89*	-12	?
SMILES	Mtb hypoxia inh	Sa ugtP lethal	Sa RN4220 lethal	Mtb bLac sens
CCC(=O)N1CCN(c2ccc(NC(=O)c3ccc([N+](=O)[O-])o3)cc2Cl)CC1	nt	91*	99*	nt
c1ccc(Nc2nc(-c3ccccn3)cs2)cc1	0	-8	7	99
CCCCOc1ccc(CSC(CC(=O)O)C(=O)O)cc1 (configuration not stated)	18	-2	-13	4
Cc1cccc(Cc2cnc(N3C(=N)SC(c4ccccc4)C3=O)s2)c1 (configuration not stated)	5	-8	32	71
Oc1cc(-c2cccnc2)cc2cccnc12	3	100*	100*	100
CCCCCCCC[n+]1cccc2c3ccccc3ccc21	8	101*	100*	16
O=C(OCC#CCSc1nnc(-c2ccc(Br)cc2)o1)c1cccs1	41*	-1	9	100
COc1cc(C(=O)NCCSc2ccc(Cl)cc2)cc(OC)c1OC	-9	-5	1	-6
O=C(NN=C/C(Br)=C/c1ccccc1)c1ccc([N+](=O)[O-])cc1	5	-6	1	nt
COc1ccc(C)cc1NC(=O)c1nnn(Cc2cccc(C(F)(F)F)c2)c1N	11	98*	-3	2
CCC1CCCCN1S(=O)(=O)c1ccc(C(=O)Nc2nnc(C3CC3)o2)cc1 (configuration not stated)	-1	50	62	91
CC(=CC(=O)c1ccc(Cl)cc1)NCc1ccc2c(c1)OCO2	0	14	-3	nt
C=CCNC(=O)C(=Cc1ccc(OC)cc1)NC(=O)c1ccc([N+](=O)[O-])cc1	-6	-1	13	nt
COc1ccc(C(=O)ON=C(C)c2cccs2)cc1	nt	6	0	nt
O=c1c2ccccc2sn1-c1ccccc1	8	94*	84	96
CCCCn1c2c(c(=N)c3c1CCC3)CCC2	nt	nt	nt	0
CC(C)Oc1cc(-n2c(=S)[nH]c3ccccc3c2=O)c(Cl)cc1Cl	nt	101*	100*	87
Cc1cc(/C=C2\Sc3ccccc3N2C)cc(C)[n+]1CC1CCCO1 (configuration not stated)	nt	101*	100*	nt
